# Results reported in the supplement of paper PMC10127200.
# Counter-ions that a name gives are not always drawn.
# How the values were obtained:
# Experiment in all cases: Euclidean distance of Cell Painting phenotypic profile (signed KS, 77 features) to DMSO centroid (dimensionless distance); 5 or 10 uM (library dependent); higher = stronger phenotypic change vs DMSO (phenoactivity)
# Conditions in all cases: 48 h
# [1] = tested on: 786-O
# How it was run: (§1)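 Phenoactivity is defined as the Euclidean distance from a compound profile to the median vehicle profile. Each profile comprised 77 Harmony features, scored as signed Kolmogorov-Smirnov statistics versus same-plate vehicle wells, then plate-position corrected, correlation-weighted and replicate-averaged at the top dose. Five cancer lines and one healthy fibroblast line were exposed to library compounds for 48 h at 10 or 5 uM (0.1% DMSO final).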
# [2] = tested on: A549
# How it was run: as §1
# [3] = tested on: DU145
# How it was run: as §1
# [4] = tested on: FB
# How it was run: as §1
# [5] = tested on: HEPG2
# How it was run: as §1
# [6] = tested on: OVCAR4
# How it was run: as §1
Structure (SMILES),Euclidean distance [1],Euclidean distance [2],Euclidean distance [3],Euclidean distance [4],Euclidean distance [5],Euclidean distance [6]
CCCN[C@H]1CCc2nc(N)sc2C1 [Pramipexole 2HCl Monohydrate],0.779,1.01,1.58,1.08,0.888,1.26
C=C1C(=O)O[C@H]2[C@H]1CC/C(C)=C/CC[C@@]1(C)O[C@@H]21 [(-)-Parthenolide],3.29,1.26,3.27,2.7,1.55,1.16
CC(C)CCN1c2nc(Nc3cc(F)c(O)c(F)c3)ncc2N(C)C(=O)C1C (centres undefined),1.38,1.84,2.16,1.49,0.771,2.61
FC(F)(c1ccc2ncccc2c1)c1nnc2ccc(-c3ccncc3)nn12,1.6,0.84,2.54,0.717,1.24,1.2
O=C1[C@H]2CCCC[C@H]2C(=O)N1CCCCN1CCN(c2nsc3ccccc23)CC1 [Perospirone hydrochloride],2.05,1.44,1.08,1.59,1.05,1.36
OCCN1CCN(CCCN2c3ccccc3Sc3ccc(C(F)(F)F)cc32)CC1 [Fluphenazine dihydrochloride],1.98,2.27,1.87,2.76,2.66,1.77
OCc1ccccc1O[C@@H]1O[C@H](CO)[C@@H](O)[C@H](O)[C@H]1O [Salicin],1.17,0.655,0.503,0.638,0.419,1.21
CC(Cc1ccc(O)c(O)c1)C(C)Cc1ccc(O)c(O)c1 (centres undefined) [Nordihydroguaiaretic acid (NDGA)],1.19,0.902,1.27,1.54,1.06,0.861
Cc1c(O)cccc1C(=O)N[C@@H](CSc1ccccc1)[C@H](O)CN1C[C@H]2CCCC[C@H]2C[C@H]1C(=O)NC(C)(C)C [Nelfinavir Mesylate],1.88,2.45,1.22,1.59,1.01,1.16
Cc1cc(C)nc(O)n1.O=C(Nc1ccc([N+](=O)[O-])cc1)Nc1ccc([N+](=O)[O-])cc1 [Nicarbazin],1.37,1.24,0.953,1.62,0.833,1.15
Nc1cccc2c1CN(C1CCC(=O)NC1=O)C2=O (centres undefined) [Lenalidomide (CC-5013)],1.74,1.2,0.79,1.03,0.639,1.15
CNC(=C[N+](=O)[O-])NCCSCc1csc(CN(C)C)n1 [Nizatidine],1.68,1.53,2.02,0.759,1.7,1.18
O=C(O)COCCN1CCN(C(c2ccccc2)c2ccc(Cl)cc2)CC1 (centres undefined) [Cetirizine DiHCl],1.09,0.92,1.29,1.32,0.618,1.47
CC(=O)Oc1cc(C(F)(F)F)ccc1C(=O)O [Triflusal],1.03,1.2,0.857,0.956,0.829,1.16
CCOC(=O)C1=C[C@@H](OC(CC)CC)[C@H](NC(C)=O)[C@@H](N)C1 [Oseltamivir Phosphate],1.49,1.2,1.23,0.91,0.386,1.62
COc1ccc2cc([C@H](C)C(=O)O)ccc2c1 [Naproxen Sodium],1.02,0.936,0.948,0.856,0.593,0.977
COc1cc2c(Nc3ccc(NC(=O)c4ccccc4)cc3)ncnc2cc1OCCCN1CCOCC1,2.71,3.81,3.11,2.7,1.92,3.02
COc1cc(O)c2c(c1)oc(=O)c1c3cc(O)c(O)cc3oc21 [Wedelolactone],1.08,1.94,1.02,2.37,2.5,2.37
NCCCC[C@H](NC(=O)[C@@H]1CCCN1C(=O)[C@@H]1CSSC[C@H](NC(=O)CNC(=O)CNC(=O)CN)C(=O)N[C@@H](Cc2ccc(O)cc2)C(=O)N[C@@H](Cc2ccccc2)C(=O)N[C@@H](CCC(N)=O)C(=O)N[C@@H](CC(N)=O)C(=O)N1)C(=O)NCC(N)=O [Terlipressin Acetate],1.69,0.833,1.36,0.976,0.531,1.15
CCCCCCCCN=c1ccn(CCCCCCCCCCn2ccc(=NCCCCCCCC)cc2)cc1 [Octenidine Dihydrochloride],6.46,4.73,6.38,6.45,4.62,6.71
Cc1cc(C(C)(C)C)c(O)c(C)c1CC1=NCCN1 [Oxymetazoline HCl],1.3,0.82,0.75,1.1,1.88,0.83
CC(=O)Nc1nc(C)c(-c2ccc(Cl)c(S(=O)(=O)NCCO)c2)s1,0.94,1.48,1.62,2.98,0.945,1.12
CCn1cc(C(=O)O)c(=O)c2cnc(N3CCCC3)nc21 [Piromidic Acid],1.37,0.767,0.647,0.879,0.512,1.02
CCCOc1ccc2c(c1)CC[C@@H]1[C@@H]2CC[C@]2(C)[C@@H](OC)CC[C@@H]12 [Promestriene],1.13,0.797,0.94,1.24,0.764,1.01
